# The supplement of paper PMC9135407
# Several values for one entry are separate records, joined by “and”; a condition that tells them apart may be missing. Equal values may be shown once. Where a name gives a salt, the structure may show the parent alone. In all, about 5,800 compounds went through this assay and about 620 (11%) showed activity. The sample as a whole holds a higher share of actives than the screen did. A number with no mark means an inactive call.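 The calls were made as follows: active = score above a cut-off or among the top three wells of a plate; in these data no inactive exceeds 0.85.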
# Tested on: primary human hepatic stellate cells (donor 1)
# Test: scaled lipid accumulation score (0 = DMSO-like, 1 = nortriptyline-like); higher = stronger HSC inactivation (lipid re-accumulation), active = hit call of the paper
# Settings: 48 h
# Description: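 Primary lipid accumulation screen in primary human hepatic stellate cell myofibroblasts (donor 1, passage 8) in 384-well plates. 100 nL of library compound was pin-transferred into 30 µL medium in duplicate, and cells were treated for 48 h. The 'Scaled' score combines distance from plate baseline, toxicity and reproducibility penalties, and is normalised to nortriptyline (positive) and DMSO (negative) controls on each plate. A hit is defined as scaled >0.85 or among the top 3 wells per plate.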
# [1] = library stock concentration: 1 mM
# [2] = library stock concentration: 3.33 mM
# [3] = library stock concentration: 10 mM
# [4] = library stock concentration: 400 uM
# [5] = library stock concentration: 80 uM
# [6] = library stock concentration: 2 mM
compound,measurement,setting,value
CCCCCCCCCCCCC(=O)NC1CCOC1=O [N-tridecanoyl-L-Homoserine lactone],scaled lipid accumulation score,[1],≤ 0
COc1cccc(C=NCCN=Cc2cccc(OC)c2[O-])c1[O-].[Cl-].[Mn+3],scaled lipid accumulation score,[2],≤ 0
same,scaled lipid accumulation score,[3],0.234
Cc1ccc(/C=N/NC(=O)c2ccccc2Oc2ccccc2)o1,scaled lipid accumulation score,[3],≤ -0.001
CN(C)C(=O)n1nnnc1Cc1ccc(-c2ccccc2)cc1,scaled lipid accumulation score,[3],0.554
O=C(NC1CCOCC1)c1ccc(-c2cc(-c3c[nH]nc3-c3ccccn3)ccn2)cc1,scaled lipid accumulation score,[2],≤ 0
same,scaled lipid accumulation score,[3],≤ 0
O=C(Nc1c[nH]nc1-c1nc2ccc(CN3CCOCC3)cc2[nH]1)NC1CC1 [listing 1 of 2 here],scaled lipid accumulation score,[4],0.877 (active)
O=C(Nc1c[nH]nc1-c1nc2ccc(CN3CCOCC3)cc2[nH]1)NC1CC1 [listing 2 of 2 here],scaled lipid accumulation score,[5],0.613
same,scaled lipid accumulation score,[4],0.259
same,scaled lipid accumulation score,[6],0.562 and 0.591
same,scaled lipid accumulation score,[2],0.59
same,scaled lipid accumulation score,[3],0.791 and 0.755 and 0.681
CCCCC[C@H](O)/C=C/[C@H]1[C@@H]2CO[C@@H](C2)[C@@H]1C/C=C\CCCC(=O)O,scaled lipid accumulation score,[1],≤ 0
"O=P(O)(O)O[C@@H]1[C@H](O)[C@H](O)[C@@H](OP(=O)(O)O)[C@H](OP(=O)(O)O)[C@H]1O [D-myo-Inositol-1,4,5-triphosphate (sodium salt)]",scaled lipid accumulation score,[1],0.018
CN(C)CCCOc1nn(Cc2ccccc2)c2ccccc12.Cl [Benzydamine HCl],scaled lipid accumulation score,[3],1.08 (active)
CN(C)CCCOc1nn(Cc2ccccc2)c2ccccc12 [Benzydamine hydrochloride],scaled lipid accumulation score,,0.652
same,scaled lipid accumulation score,library stock concentration: 5.8 mM,0.429
CN(C)CCCOc1nn(Cc2ccccc2)c2ccccc12 [Benzydamine HCl],scaled lipid accumulation score,[2],0.13
CC(C)(OCc1nn(Cc2ccccc2)c2ccccc12)C(=O)O [Bindarit],scaled lipid accumulation score,[2],≤ 0
same,scaled lipid accumulation score,[3],≤ 0
"COc1cc2c(cc1Cc1cccc(Cl)c1F)c(=O)c(C(=O)O)cn2[C@H](CO)C(C)C [Elvitegravir (GS-9137, JTK-303)]",scaled lipid accumulation score,[2],≤ 0
same,scaled lipid accumulation score,[3],≤ 0
O=C(O)CCCCCCC1C(=O)N(Cc2ccccc2)C(=O)N1NCC(O)C1CCCCC1 (stereo not given),scaled lipid accumulation score,[1],≤ 0
CCCn1cc(-c2ccnc(NC3CCN(Cc4cccnc4)CC3)n2)c(C)n1,scaled lipid accumulation score,[3],0.91 (active)
COC(=O)C[C@](O)(CCCC(C)(C)O)C(=O)O[C@@H]1C(OC)=C[C@]23CCCN2CCc2cc4c(cc2[C@H]13)OCO4 [Homoharringtonine],scaled lipid accumulation score,[3],1.27 (active)
O=C1O/C(=C/Br)CCC1c1cccc2ccccc12 (stereo not given) [Bromoenol lactone],scaled lipid accumulation score,[1],≤ 0
O=c1[nH]c(C2CCCN2)nc2c1oc1ccc(Cl)cc12 (stereo not given),scaled lipid accumulation score,[5],≤ 0
same,scaled lipid accumulation score,[4],0.055
same,scaled lipid accumulation score,[6],≤ 0
same,scaled lipid accumulation score,[3],≤ 0
O=C(O)CCC/C=C\C[C@@H]1[C@@H](/C=C/[C@@H](O)C2CCCCC2)[C@H](O)C[C@@H]1O [15-cyclohexyl pentanor Prostaglandin F2.alpha.],scaled lipid accumulation score,[1],≤ 0
CCCCC/C=C\C/C=C\C/C=C\C/C=C\CCCCCC(=O)O [Adrenic Acid],scaled lipid accumulation score,[1],≤ 0
O=C(Nc1ccccc1-c1cn2c(CN3CCNCC3)csc2n1)c1cnc2ccccc2n1,scaled lipid accumulation score,[2],0.121
same,scaled lipid accumulation score,[3],0.384
CCOC(=O)[C@H](CCc1ccccc1)N[C@@H](C)C(=O)N1[C@H](C(=O)O)C[C@H]2CCCC[C@@H]21 [Trandolapril],scaled lipid accumulation score,[3],0.059 and 0.177
CCCCCC(=O)/C=C/[C@@H]1[C@@H](CCCCCCC(=O)O)[C@@H](O)C[C@H]1O [15-keto Prostaglandin F1.alpha.],scaled lipid accumulation score,[1],≤ 0
Cc1cnc(CNC(=O)c2c(=O)c3ccc(N4CCCN(C)CC4)nc3n3c2sc2ccccc23)cn1,scaled lipid accumulation score,[5],≤ 0
same,scaled lipid accumulation score,[4],≤ 0
same,scaled lipid accumulation score,[6],≤ 0
same,scaled lipid accumulation score,[3],≤ 0
CC(CN(C)C)CN1c2ccccc2CCc2ccccc21.O=C(O)/C=C\C(=O)O (stereo not given) [Trimipramine maleate],scaled lipid accumulation score,[3],0.877 (active)
CCOC(=O)[C@H](CCc1ccccc1)N[C@H]1CCc2ccccc2N(CC(=O)O)C1=O [Benazepril hydrochloride],scaled lipid accumulation score,[3],≤ -0.027 and 0.038
CC(CN(C)C)CN1c2ccccc2CCc2ccccc21 (stereo not given) [Trimipramine maleate salt],scaled lipid accumulation score,,0.27
CC(CN(C)C)CN1c2ccccc2Sc2ccccc21 (stereo not given) [Trimeprazine tartrate],scaled lipid accumulation score,,0.689
same,scaled lipid accumulation score,[3],0.834
CCOC(=O)[C@H](CCc1ccccc1)N[C@H]1CCc2ccccc2N(CC(=O)O)C1=O,scaled lipid accumulation score,[3],≤ 0
CC(CN(C)C)CN1c2ccccc2CCc2ccccc21 (stereo not given) [Trimipramine maleate],scaled lipid accumulation score,library stock concentration: 4.9 mM,0.715
same,scaled lipid accumulation score,[3],0.647
COc1ccc2c(c1)N(C[C@H](C)CN(C)C)c1ccccc1S2 [Methotrimeprazine maleat salt],scaled lipid accumulation score,,0.642
CC(CN(C)C)CN1c2ccccc2Sc2ccccc21.O=C(O)C(O)C(O)C(=O)O (stereo not given) [Trimeprazine tartrate],scaled lipid accumulation score,library stock concentration: 4.5 mM,0.915 (active)
CCOC(=O)[C@H](CCc1ccccc1)N[C@H]1CCc2ccccc2N(CC(=O)O)C1=O [Benazepril HCl],scaled lipid accumulation score,[2],≤ 0
same,scaled lipid accumulation score,[3],≤ 0
COc1ccc(-c2oc3c(CC=C(C)C)c(O[C@@H]4O[C@H](CO)[C@@H](O)[C@H](O)[C@H]4O)cc(O)c3c(=O)c2O[C@@H]2O[C@@H](C)[C@H](O)[C@@H](O)[C@H]2O)cc1,scaled lipid accumulation score,[3],≤ 0
COc1ccc(-c2oc3c(CC=C(C)C)c(O[C@@H]4O[C@H](CO)[C@@H](O)[C@H](O)[C@H]4O)cc(O)c3c(=O)c2O[C@@H]2O[C@@H](C)[C@H](O)[C@@H](O)[C@H]2O)cc1 [Icariin],scaled lipid accumulation score,[2],0.048
same,scaled lipid accumulation score,[3],≤ 0
CCCCC[C@H](O)/C=C/[C@H]1[C@H](O)CC(=O)[C@@H]1C/C=C\CCCC(=O)OCC(O)CO (stereo not given in full) [Prostaglandin E2-1-glyceryl ester],scaled lipid accumulation score,[1],≤ 0
CCCCC[C@H](O)/C=C/[C@@H]1[C@@H](C/C=C\CCCC(=O)NCC)[C@@H](O)C[C@H]1O [Prostaglandin F2.alpha. ethyl amide],scaled lipid accumulation score,[1],≤ 0
CCCCCCCCCCCCCCOc1ccc(C(=O)O)o1,scaled lipid accumulation score,[1],0.036
COc1ccc(-c2cnc3c(-c4ccsc4)cnn3c2)cc1 [VEGF Receptor 2 Kinase Inhibitor IV],scaled lipid accumulation score,[2],≤ 0
CC(C)(C)c1ccc(S(=O)(=O)/C=C/C#N)cc1 [listing 1 of 2 here],scaled lipid accumulation score,[3],0.172
Cc1ccc(S(=O)(=O)C=CC#N)cc1,scaled lipid accumulation score,[2],0.718
same,scaled lipid accumulation score,[3],0.445
Cc1ccc(S(=O)(=O)/C=C/C#N)cc1 [listing 1 of 2 here],scaled lipid accumulation score,[3],0.931 (active)
Cc1ccc(S(=O)(=O)/C=C/C#N)cc1 [listing 2 of 2 here],scaled lipid accumulation score,[5],≤ -0.001
same,scaled lipid accumulation score,[4],≤ -0.001
same,scaled lipid accumulation score,[6],0.813
same,scaled lipid accumulation score,[2],0.807
same,scaled lipid accumulation score,[3],0.729 and 0.437
same,scaled lipid accumulation score,library stock concentration: 24.1 mM,0.648
"CC(C)(C)c1ccc(S(=O)(=O)Nc2ccc(-n3ccnc3)cc2)cc1 [Stem-Cell Factor/c-Kit Inhibitor, ISCK03]",scaled lipid accumulation score,[2],≤ 0
CC(C)(C)c1ccc(S(=O)(=O)/C=C/C#N)cc1 [listing 2 of 2 here],scaled lipid accumulation score,[3],1.12 (active)
Cc1cc2c(C(=O)NCC(C)c3ccccc3)c(O)c(O)cc2c(O)c1-c1c(C)cc2c(C(=O)NCC(C)c3ccccc3)c(O)c(O)cc2c1O (stereo not given) [Sabutoclax],scaled lipid accumulation score,[2],0.768
same,scaled lipid accumulation score,[3],0.582
COc1cc(CCc2cc(NC(=O)c3ccc(N4CC(C)NC(C)C4)cc3)n[nH]2)cc(OC)c1 (stereo not given),scaled lipid accumulation score,[5],≤ -0.016
same,scaled lipid accumulation score,[4],≤ -0.016
same,scaled lipid accumulation score,[6],0.369
same,scaled lipid accumulation score,[2],0.476
same,scaled lipid accumulation score,[3],0.5
CC(Cc1ccccc1)Nc1ncnc2c1ncn2C1OC(CO)C(O)C1O (stereo not drawn) [R(-)-N6-(2-Phenylisopropyl)adenosine],scaled lipid accumulation score,[3],≤ -0.055
N#Cc1c(O)c2c(-c3ccc(-c4ccccc4O)cc3)csc2[nH]c1=O,scaled lipid accumulation score,[2],0.004
same,scaled lipid accumulation score,[3],≤ 0 and 0.001
CC1(C)S[C@@H]2[C@H](NC(=O)COc3ccccc3)C(=O)N2[C@H]1C(=O)O [Penicillin v potassium],scaled lipid accumulation score,library stock concentration: 5.1 mM,0.003
same,scaled lipid accumulation score,[3],≤ 0
CC1(C)S[C@@H]2[C@H](NC(=O)COc3ccccc3)C(=O)N2[C@H]1C(=O)O [Penicillin V],scaled lipid accumulation score,[3],≤ 0
Cc1ccc(Sc2cncc3sc(C(N)=O)cc23)cc1,scaled lipid accumulation score,[2],0.183
same,scaled lipid accumulation score,[3],0.478 and 0.373
CCOC(=O)CCC(=O)O[C@H]1[C@H](O[C@@H]2[C@@H](C)[C@H](O[C@H]3C[C@@](C)(OC)[C@@H](O)[C@H](C)O3)[C@@H](C)C(=O)O[C@H](CC)[C@@](C)(O)[C@H](O)[C@@H](C)C(=O)[C@H](C)C[C@@]2(C)O)O[C@H](C)C[C@@H]1N(C)C [Erythromycin ethylsuccinate],scaled lipid accumulation score,library stock concentration: 2.3 mM,≤ -0.001
same,scaled lipid accumulation score,[3],≤ 0
CCOC(=O)CCC(=O)O[C@H]1[C@H](O[C@@H]2[C@@H](C)[C@H](O[C@H]3C[C@@](C)(OC)[C@@H](O)[C@H](C)O3)[C@@H](C)C(=O)O[C@H](CC)[C@@](C)(O)[C@H](O)[C@@H](C)C(=O)[C@H](C)C[C@@]2(C)O)O[C@H](C)C[C@@H]1N(C)C [Eryped],scaled lipid accumulation score,[3],≤ 0
